Results published in PubChem BioAssay.
Values without a mark were called inactive. How the calls were made is not given here.

Biological target: Pantothenate synthetase (Mycobacterium tuberculosis (strain ATCC 25618 / H37Rv)) (UniProt P9WIL5)
Assay: Coupled enzyme confirmation of inhibitors against recombinant Mtb PanC (AID 375);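 further: 0% = full reaction with vehicle and 100% = no enzyme background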
Settings: coupled enzyme assay; at 10 µM, active compounds read high

Chain of Pantothenate synthetase (Mycobacterium tuberculosis (strain ATCC 25618 / H37Rv)) (P9WIL5 whole entry, looked up): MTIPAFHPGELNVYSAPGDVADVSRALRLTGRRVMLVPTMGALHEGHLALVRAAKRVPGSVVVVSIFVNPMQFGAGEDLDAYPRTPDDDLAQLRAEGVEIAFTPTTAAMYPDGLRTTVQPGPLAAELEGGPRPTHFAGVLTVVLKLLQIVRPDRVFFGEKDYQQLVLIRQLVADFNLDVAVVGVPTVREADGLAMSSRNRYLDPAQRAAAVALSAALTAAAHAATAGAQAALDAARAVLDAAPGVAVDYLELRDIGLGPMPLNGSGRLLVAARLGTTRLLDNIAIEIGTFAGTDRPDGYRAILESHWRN

| Compound | inhibition [%] |
| --- | --- |
| COc1ccc(-c2cc(C(=O)N3CCN(Cc4ccccc4)CC3)no2)cc1OC | 3 |
| C=CCNc1oc(-c2cccc3ccccc23)nc1C#N | 0 |
| O=C(NC1CCCC1)C(c1cccs1)N(C(=O)c1ccno1)c1ccccc1 (stereo unspecified) | 9 |
| CCn1c(=O)cc(SCC(=O)Nc2ccc3c(c2)OCO3)c2ccccc21 | 0 |
| CCN(c1cccc(C)c1)S(=O)(=O)c1ccc2[nH]c(=O)c(=O)[nH]c2c1 | 7 |
| CC1Cc2ccccc2N1CC(=O)NC(=O)NCc1ccco1 (stereo unspecified) | 2 |
| O=S1(=O)C=C(Oc2ccc(F)cc2)c2ccccc21 | 4 |
| Cc1ccc(C)c(S(=O)(=O)C(C#N)c2nc3ccccc3nc2N2CC(C)OC(C)C2)c1 (stereo unspecified) | 0 |
| CCCCCCNS(=O)(=O)c1ccc(Cl)s1 | 2 |
| N#CCc1ccc(NC(=O)Nc2cccc(Cl)c2)cc1 | 0 |
| Cc1ccc(-c2nnn(CC(=O)N(CC(=O)NC3CCCCC3)c3cnc4ccccc4c3)n2)o1 | 8 |
| CCOC(=O)N1CCN(CCC(=O)c2ccc(Cl)cc2)CC1 | 2 |
| COCCn1c(=O)[nH]c2cc(C(=O)N3CCN(c4ccccc4OC)CC3)ccc2c1=O | 2 |
| O=c1[nH]c(N2CCc3ccccc32)nc2c1CCCC2 | 0 |
| O=C(c1ccc(Cl)cc1)N1CCCCC(Sc2nnc(-c3ccc4c(c3)OCO4)o2)C1=O (stereo unspecified) | 3 |
| Cc1cc(NC(=O)C23CCC(C)(c4nc5cc(Cl)c(Cl)cc5nc42)C3(C)C)no1 (stereo unspecified) | 0 |
